Here are results for 40 compounds from PubChem BioAssay (NCI).

Each structure is given as a SMILES string. Compounds without any hit were thinned out: in the full panel of roughly 79,000, 15% have a hit. Values without a mark were called inactive. Activity calls are given as the source filed them. No stated cut-off is given here; in the data, active means growth inhibition above about 70%; inactive means the rest.

The nature of the first test: NCI Yeast Anticancer Drug Screen. Data for the bub3 strain (AID 167). Conditions: S. cerevisiae bub3 mutant strain, at 50.0 µM, active compounds read high. The method, boiled down:
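Growth of a checkpoint-deficient yeast mutant is measured after compound exposure. Values represent inhibition relative to vehicle.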
As to `NSC(=S)NCc1ccco1`, the growth inhibition is 15.8%. As to `Cc1ccc(NC(=O)Oc2ccc(Br)cc2)c([N+](=O)[O-])c1`, the growth inhibition was 11.3%. On the same count and under the same terms, then `CCOC(=O)C(CC[C@@H]1N[C@H](C(N)=O)Cc2c1[nH]c1ccccc21)C(=O)OCC`, with 7.9%; and `Cn1cnc2ncnc(Nc3ccc(Cl)cc3)c21`, with 10%; and `O=C1c2ccsc2C(=O)c2sc(CO)cc21`, with 90% (active). Consider `CN(C)CC(CN(C)C)C(=O)c1ccc(OC2OC(CO)C(O)C(O)C2O)cc1` (configuration not stated), for which the growth inhibition was -9.35%. As to `Cn1c(N)c(NC(=O)CC#N)c(=O)n(C)c1=O`, the growth inhibition is -9.85%. Still for that read-out and setting: the result for `COc1cc(CNC(=S)CCCCCCCCCCC(C)C)ccc1O` reads 15.2%. Still for that read-out and setting: then `Cn1c2c(c(=O)c3c4[nH]c5c(c(=O)c4ccc31)CCCC5)CCCC2`, with -4.95%; and `C1=Cc2ccccc2Nc2ccccc21`, with -11.9%. As to `c1ccc2c(c1)cc1n2CC2CN=NC12` (configuration not stated), the growth inhibition is -5.55%. Consider `Cc1sc2nc3n(c(=O)c2c1C)N=C(c1ccc([N+](=O)[O-])cc1)CS3`, for which the growth inhibition was 7.2%. Same read-out and setting: then `CC12CCC(Cl)(CC1O)C2(C)C` (configuration not stated), with -6.9%; and `COc1ccc(CC(=O)NCCc2ccc(OC)c(OC)c2OC)cc1`, with -10.7%; and `COc1cc2c(c3[nH]cc(C(=O)O)c(=O)c13)NC(=O)CS2`, with -2.85%. Still for that read-out and setting: then `COc1ccc(-c2c3c(n(C4OC(COC(C)=O)C(OC(C)=O)C(OC(C)=O)C4OC(C)=O)c(=S)c2C#N)CCCC3)cc1` (configuration not stated), with -1.95%; and `CC(=O)OC1CC2C(C)(CCC3C2(C)CCC2(C)C4CC(C)(C)CCC4(C)CCC32C)C1C` (configuration not stated), with -3.2%. Same read-out and setting: then `CC(=O)OC1C=CCC2C(=O)C3=C(C(=O)c4ccccc4C3=O)C(=O)C12` (configuration not stated), with 65%; and `COc1ccc(N)cc1CO`, with -12.3%; and `O=C1NC(=NC2CCCCC2)C2(CCN(CCCC3(c4ccc(F)cc4)OCCO3)CC2)N1c1ccccc1`, with -5%. For the compound `COC(=O)/C=C1\CCC2C3CC=C4C=C(N5CCCC5)CCC4(C)C3C(=O)CC12C` (configuration not stated), the growth inhibition is -12.4%. In the case of `O=C(C[n+]1ccccc1CCCO)c1ccc(F)cc1`, the growth inhibition is 3%.

Another test is described as follows: NCI Yeast Anticancer Drug Screen. Data for the mlh1 rad18 strain (AID 175). To be noted: S. cerevisiae mlh1 rad18 strain growth inhibition; at 50.0 µM; active compounds read high. The method, boiled down:
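Compound-treated yeast growth, normalised to vehicle controls. Strain bears defined DNA repair mutations.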
Consider `NC(=O)Nc1ccc(Cl)cc1[N+](=O)[O-]`, for which the growth inhibition was -7.1%. As for `CCCCCCCCCCCCCCCCS(=O)(=O)N/N=C/c1ccccc1O`, the growth inhibition is 20.2%. On the same count and under the same terms, then `CCCCOC(=O)c1cc2ccccc2oc1=O`, with 34%; and `O=C1O/C(=C(/Cl)c2cccc3ccccc23)c2ccccc21`, with -38%; and `CC1(c2ccc(Cl)cc2)NC(=O)NC1=O` (configuration not stated), with -20.1%.

With `CCCCCCCCCC(=O)N/N=C/c1ccco1`, the growth inhibition is 78% (active). Same read-out and setting: then `Cc1ccc(C(C)C)c(OC2OC(C(=O)O)C(O)C(O)C2O)c1` (configuration not stated), with -10.4%. Consider `Cc1ccc(OS(=O)Nc2cccc(N)c2)cc1` (configuration not stated), for which the growth inhibition was -10.3%.

With `CCCCC1C(=O)N=C2C=CC=CN2C1=O` (configuration not stated), the growth inhibition is -7.4%. As for `NC(=O)NC(=O)OCCOC(=O)NC(N)=O`, the growth inhibition is -13.2%.

Regarding `CSc1nc2ncnc(N(C)C)c2[nH]1`, the growth inhibition was -16.5%.

As to `Nc1ccc(C(=O)NN2C(=O)C(Cl)C2c2cc(Br)ccc2O)cc1` (configuration not stated), the growth inhibition is 10.8%. For `Cc1cc(=O)c2cc(-c3ccccc3)ccc2[nH]1`, the growth inhibition is 2%. Turning to `CCN(CC)C(=O)C1CCN(CCC(=O)Nc2ccccc2)CC1`, the growth inhibition was 7.15%. Still for that read-out and setting: then `Cc1cc(C)c(CC(=O)NCC(=O)NN)c(C)c1`, with -28.8%; and `CCC/C=C/c1cc2c(cc1O)CC[C@@H]1[C@@H]2CC[C@]2(C)[C@@H](O)CC[C@@H]12`, with 23.9%; and `COc1ccccc1NC(=O)CC(C)=O`, with -8.5%. Still for that read-out and setting: the result for `CO[C@@H]1[C@@H](OC2OC(C)C(OC3CC(C)(O)C(OC(=O)CC(C)C)C(C)O3)C(N(C)C)C2O)[C@@H](CC=O)C[C@@H](C)C(=O)/C=C/C2O[C@H]2C[C@@H](C)OC(=O)C[C@H]1OC(C)=O` (some centres not stated) reads 17.3%; that for `NSC(=S)NCc1ccco1`, 13.7%. Same read-out and setting: the result for `Cc1ccc(NC(=O)Oc2ccc(Br)cc2)c([N+](=O)[O-])c1` reads 13.8%; that for `CCOC(=O)C(CC[C@@H]1N[C@H](C(N)=O)Cc2c1[nH]c1ccccc21)C(=O)OCC`, -13.7%. With `Cn1cnc2ncnc(Nc3ccc(Cl)cc3)c21`, the growth inhibition is -6.1%. For `O=C1c2ccsc2C(=O)c2sc(CO)cc21`, the growth inhibition was 83% (active). Consider `CN(C)CC(CN(C)C)C(=O)c1ccc(OC2OC(CO)C(O)C(O)C2O)cc1` (configuration not stated), for which the growth inhibition was 2.05%. The same measure, in the same setting: the result for `Cn1c(N)c(NC(=O)CC#N)c(=O)n(C)c1=O` reads 21.1%. Same read-out and setting: then `COc1cc(CNC(=S)CCCCCCCCCCC(C)C)ccc1O`, with -21.4%.

With `Cn1c2c(c(=O)c3c4[nH]c5c(c(=O)c4ccc31)CCCC5)CCCC2`, the growth inhibition is 3.6%. The same measure, in the same setting: then `C1=Cc2ccccc2Nc2ccccc21`, with -23.5%; and `c1ccc2c(c1)cc1n2CC2CN=NC12` (configuration not stated), with 10.1%. Same read-out and setting: the result for `Cc1sc2nc3n(c(=O)c2c1C)N=C(c1ccc([N+](=O)[O-])cc1)CS3` reads -8.1%; that for `CC12CCC(Cl)(CC1O)C2(C)C` (configuration not stated), -1.05%. For `COc1ccc(CC(=O)NCCc2ccc(OC)c(OC)c2OC)cc1`, the growth inhibition is -32.8%. On the same count and under the same terms, then `COc1cc2c(c3[nH]cc(C(=O)O)c(=O)c13)NC(=O)CS2`, with -29.4%; and `COc1ccc(-c2c3c(n(C4OC(COC(C)=O)C(OC(C)=O)C(OC(C)=O)C4OC(C)=O)c(=S)c2C#N)CCCC3)cc1` (configuration not stated), with -5%; and `CC(=O)OC1CC2C(C)(CCC3C2(C)CCC2(C)C4CC(C)(C)CCC4(C)CCC32C)C1C` (configuration not stated), with 3.2%. For `CC(=O)OC1C=CCC2C(=O)C3=C(C(=O)c4ccccc4C3=O)C(=O)C12` (configuration not stated), the growth inhibition is 33.2%. Same read-out and setting: then `COc1ccc(N)cc1CO`, with 12.7%. On the same count and under the same terms, then `O=C1NC(=NC2CCCCC2)C2(CCN(CCCC3(c4ccc(F)cc4)OCCO3)CC2)N1c1ccccc1`, with -1.45%; and `COC(=O)/C=C1\CCC2C3CC=C4C=C(N5CCCC5)CCC4(C)C3C(=O)CC12C` (configuration not stated), with -18.2%; and `O=C(C[n+]1ccccc1CCCO)c1ccc(F)cc1`, with 8.45%.
